# Experimental data: PubChem BioAssay (NCI)
# This is part of a sample that, as a whole, favours compounds with a hit. Of some 83,000 tested, about 20% had one in any assay.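 Note: values are percent growth. 100 is the growth of untreated cells, values between 100 and 0 indicate rising inhibition; between -100 and 0 indicates cell death.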 Values without a mark were called inactive. Activity calls are given as the source filed them. The calls were made as follows: active = growth percent below 10; inactive = the rest.
# Legend:
# Assay in all cases: NCI-60 one-dose screen, 48 h (100 = growth as untreated, 0 = no growth, -100 = all killed)
# Conditions in all cases: 10 µM
# HCT-15 colon = system: HCT-15 colon
# HT29 colon = system: HT29 colon
# SNB-75 CNS = system: SNB-75 CNS
# SNB-19 CNS = system: SNB-19 CNS
# U251 CNS = system: U251 CNS
# PC-3 prostate = system: PC-3 prostate
# SK-MEL-5 melanoma = system: SK-MEL-5 melanoma
# UACC-62 melanoma = system: UACC-62 melanoma
# LOX IMVI melanoma = system: LOX IMVI melanoma
# SK-MEL-28 melanoma = system: SK-MEL-28 melanoma
# SK-MEL-2 melanoma = system: SK-MEL-2 melanoma
# EKVX NSCLC = system: EKVX NSCLC
# SN12C renal = system: SN12C renal
# UO-31 renal = system: UO-31 renal
# TK-10 renal = system: TK-10 renal
# ACHN renal = system: ACHN renal
# A498 renal = system: A498 renal
# MOLT-4 leukemia = system: MOLT-4 leukemia
# CAKI-1 renal = system: CAKI-1 renal
# CCRF-CEM leukemia = system: CCRF-CEM leukemia
SMILES,growth (HCT-15 colon),growth (HT29 colon),growth (SNB-75 CNS) [%],growth (SNB-19 CNS) [%],growth (U251 CNS),growth (PC-3 prostate) [%],growth (SK-MEL-5 melanoma),growth (UACC-62 melanoma),growth (LOX IMVI melanoma),growth (SK-MEL-28 melanoma) [%],growth (SK-MEL-2 melanoma),growth (EKVX NSCLC) [%],growth (SN12C renal),growth (UO-31 renal),growth (TK-10 renal),growth (ACHN renal),growth (A498 renal),growth (MOLT-4 leukemia),growth (CAKI-1 renal) [%],growth (CCRF-CEM leukemia)
COc1ccc(/C=C/c2nnc(/C=C/c3ccc(OC)c(OC)c3)o2)cc1OC,21.6%,-7.7% (active),38.4,14.8,16.2%,31.5,2.81% (active),9.17% (active),4.41% (active),30.6,20.3%,36.9,22.1%,37.4%,45.5%,45.4%,31.4%,20.3%,–,–
COc1ccc(/C=C2\CCCC3C2=Nc2ccccc2NC3c2ccc(OC)cc2)cc1 (stereo unspecified),93.9%,74.8%,101,92,80.9%,86.9,88.5%,68%,57.4%,98.3,92%,87.5,85.5%,74.1%,–,113%,77.3%,–,78.2,–
O=C(NCCCNS(=O)(=O)c1ccc(Cl)cc1)Nc1ccc(-n2cc(-c3ccncc3)c(-c3ccc(Cl)c(O)c3)n2)cc1,36.1%,0.25% (active),61.7,51.1,37.6%,17.3,2.07% (active),42.8%,24.1%,40.7,43.4%,61.7,46.1%,40.9%,62.5%,26.4%,50.1%,15.6%,–,–
COc1ccc2c(c1)C(=O)/C(=C/c1cccc(OCC(=O)c3ccc([N+](=O)[O-])cc3)c1)CO2,-37.6% (active),6.81% (active),55.5,90.1,22.4%,22.5,15.8%,46.7%,-100% (active),43.9,-47.3% (active),75.6,65.6%,-68% (active),3.16% (active),51.8%,79.5%,-38% (active),–,-11.8% (active)
COc1cc2cc(Oc3ccc(NC(=O)Nc4ccc(C(F)(F)F)cc4)cc3)c(C)nc2cc1OC,75.4%,44.6%,41,93.4,15%,48.3,47.4%,69.2%,56.4%,58.4,76.7%,75.7,72.2%,87.6%,–,56.1%,90.5%,61.9%,70.4,68.5%
O=C1c2ccccc2C(=O)c2c1ccc(C(Br)Br)c2[N+](=O)[O-],38.3%,46.1%,109,60.9,9.58% (active),19.2,60.8%,27.6%,-65.3% (active),102,77.5%,46.8,34.4%,50.6%,73.2%,-16.1% (active),26.6%,-45.5% (active),–,–
CNC(=O)c1cc(Oc2ccc3c(c2)sc2nc(-c4ccc(NC(=O)Nc5ccc(Cl)c(C(F)(F)F)c5)cc4)cn23)ccn1,71.4%,67.2%,66.6,85.7,61.9%,64,86.6%,88%,76.1%,88.4,75.4%,77.3,87.3%,73.9%,81%,82.8%,83%,64.2%,–,–
COc1cc(C)ccc1Oc1nc(Nc2ccc(N3CCOCC3)cc2)ncc1NC(=O)Nc1cc(C(F)(F)F)cc(C(F)(F)F)c1,66.6%,63.8%,65.9,61.4,53.1%,38.1,82.6%,82.6%,47.1%,94,88.6%,80.7,58.1%,67.5%,51.1%,24.4%,67.8%,19.2%,–,–
CNS(=O)(=O)Oc1ccc(-c2ccc3occc3c2)cc1,92.8%,99.1%,106,101,94.1%,90.6,101%,87.3%,96.4%,94.4,108%,38.6,97.7%,90.4%,98.5%,99.5%,102%,96.2%,–,–
CN(C)CCCSc1ccccc1NC1=C(Cl)C(=O)C(Nc2ccccc2SCCCN(C)C)=C(Cl)C1=O,72.1%,22.7%,105,90.6,23%,42.8,91.1%,60.7%,-81.7% (active),104,43.8%,67.5,-61.2% (active),35%,13.8%,-20.6% (active),105%,-34% (active),–,-15.2% (active)
Nc1cc(Br)c(-c2nn3c(CCC(=O)c4nc5ccccc5[nH]4)nnc3s2)c(Br)c1,124%,78.7%,92.6,104,97.5%,87.1,91.6%,101%,93.4%,111,100%,95.5,97.7%,71.1%,117%,99.8%,65.6%,84.9%,–,–
CN(C)c1ccc(/C=N/NC(=O)c2ccccc2Nc2cccc(C(F)(F)F)c2)cc1,78.2%,97.2%,94.4,92.7,81.1%,76.1,81.8%,86.3%,65.3%,91.2,62.3%,82.2,87.6%,77.2%,–,97.4%,1.42% (active),76.7%,77.7,53.4%
CS(=O)(=O)c1nccc(-c2c(-c3cccc(OCc4ccc(F)cc4)c3)nc3sccn23)n1,59.2%,82.9%,95.9,83.2,96.6%,59.3,5.39% (active),60.1%,36.6%,62.8,96%,97.2,77.7%,-24.1% (active),–,94.9%,77.3%,24.2%,34.4,50%
NC(N)=N/N=C(\c1ccccc1)C(O)c1ccccc1 (stereo unspecified),111%,92.3%,93.7,95.3,106%,94.6,103%,94.6%,94.2%,107,101%,103,99.6%,81.1%,94.2%,109%,–,99.9%,–,–
CCn1c(SC/C(=N/O)c2ccccc2)nnc1-c1ccccc1,101%,104%,87.8,98.9,102%,81.2,100%,86.2%,104%,106,108%,90.6,88.6%,91.5%,–,105%,69.3%,94.8%,89,88.9%
Oc1ccc(/C=N/N=C2c3ccccc3-c3ccccc32)c(O)c1,46.4%,97.5%,73.1,80.3,78.7%,72.9,25.8%,58.6%,70.3%,74.5,80.9%,78.4,56.1%,56.1%,108%,70.1%,95.6%,77.9%,–,60.4%
CCOC(=O)c1cc(C(=O)c2ccc(OC)c(OC)c2)n2ccncc12,89.9%,84.6%,104,98,105%,80.6,89.4%,94%,77.7%,115,96%,106,102%,71.3%,123%,88.1%,94.6%,94.2%,–,–
